Source: PubChem BioAssay (EPA / NIEHS)
Active and inactive are the calls of the source. Rule for the calls: active = hit-call score of the fitted dose curve at least 0.9, where 1 is the maximum; inactive = score below 0.9.

Experiments:
[1] = read-out: Interferon-gamma inducible Protein 10 (IP10), CXCL10 (gene 3627); test: BSK_hDFCGF_IP10: BioMAP Diversity Plus: hDFCGF Assay for Interferon-gamma inducible Protein 10 (IP10) Biomarker Activity (AID 2283053); details: primary human foreskin fibroblasts; actives raise or lower the signal
How it was run: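 IP-10 levels, quantified by ELISA, are taken from human foreskin fibroblast cultures 24 h after chemical treatment, with DMSO serving as negative control and baseline for bidirectional analysis.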

[2] = read-out: Urokinase-type plasminogen activator receptor (uPAR), PLAUR (gene 5329); test: BSK_CASM3C_uPAR: BioMAP Diversity Plus: CASM3C Assay for Urokinase-type plasminogen activator receptor (uPAR) Biomarker Activity (AID 2283054); details: primary human coronary artery smooth muscle cells; actives raise or lower the signal;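 note: cell-surface uPAR protein level quantified by ELISA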
[3] = read-out: Vascular cell adhesion molecule 1 (VCAM1), VCAM1 (gene 7412); test: BSK_CASM3C_VCAM1: BioMAP Diversity Plus: CASM3C Assay for Vascular cell adhesion molecule 1 (VCAM1) Biomarker Activity (AID 2283055); details: primary human coronary artery smooth muscle cells; actives raise or lower the signal;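 note: VCAM-1 protein level quantified by ELISA on the cells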
[4] = read-out: Collagen III, COL3A1 (gene 1281); test: BSK_hDFCGF_CollagenIII: BioMAP Diversity Plus: hDFCGF Assay for Collagen III Biomarker Activity (AID 2283056); details: primary human foreskin fibroblasts; actives raise or lower the signal
How it was run: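 ELISA readout of Collagen III in human dermal (foreskin) fibroblasts, taken 24 h post-treatment. Gain or loss relative to DMSO vehicle fitted in both directions.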

[5] = read-out: Epidermal growth factor receptor (EGFR), EGFR (gene 1956); test: BSK_hDFCGF_EGFR: BioMAP Diversity Plus: hDFCGF Assay for Epidermal growth factor receptor (EGFR) Biomarker Activity (AID 2283057); details: primary human foreskin fibroblasts; actives raise or lower the signal
How it was run: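 Measured by ELISA: EGFR levels on primary human foreskin fibroblasts 24 h after chemical treatment, analysed relative to DMSO with bidirectional fitting.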

[6] = read-out: Interleukin-8 (IL8), CXCL8 (gene 3576); test: BSK_hDFCGF_IL8: BioMAP Diversity Plus: hDFCGF Assay for Interleukin-8 (IL8) Biomarker Activity (AID 2283058); details: primary human foreskin fibroblasts; actives raise or lower the signal
How it was run: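 IL-8 levels read by ELISA at 24 hours after dosing human skin fibroblast cultures. Parallel SRB staining assessed overt cytotoxicity, and gain or loss of signal was fitted against DMSO control.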

[7] = BSK_hDFCGF_Proliferation: Cell Proliferation Assessment in the BioMAP Diversity Plus: hDFCGF Assay (AID 2283059); details: primary human foreskin fibroblasts;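 note: curves fitted for both rise and fall of signal versus DMSO baseline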
How it was run: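 This proliferation readout used SRB total-protein staining of human foreskin fibroblasts […], normalized to DMSO with bidirectional curve fitting.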

[8] = read-out: Macrophage colony-stimulating factor (MCSF), CSF1 (gene 1435); test: BSK_hDFCGF_MCSF: BioMAP Diversity Plus: hDFCGF Assay for Macrophage colony-stimulating factor (MCSF) Biomarker Activity (AID 2283060); details: primary human foreskin fibroblasts; actives raise or lower the signal
How it was run: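 M-CSF levels read by ELISA at 24 h post-dosing in human skin fibroblasts. Parallel cultures stained with SRB assessed cytotoxicity at the same time point; response fitted in both directions against the DMSO baseline.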

[9] = BSK_hDFCGF_SRB: Viability Assessment in the BioMAP Diversity Plus: hDFCGF Assay (AID 2283061); details: primary human foreskin fibroblasts;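 note: cells exposed to compound for 24 h before the read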
How it was run: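 Viability was read as total protein: after 10% TCA fixation, wells were stained with 0.1% sulforhodamine B and read at 560 nm. Primary human foreskin fibroblasts were dosed for 24 h, with bidirectional fitting versus DMSO.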

[10] = read-out: TIMP metallopeptidase inhibitor 1 (TIMP1), TIMP1 (gene 7076); test: BSK_hDFCGF_TIMP1: BioMAP Diversity Plus: hDFCGF Assay for TIMP metallopeptidase inhibitor 1 (TIMP1) Biomarker Activity (AID 2283062); details: primary human foreskin fibroblasts; actives raise or lower the signal
How it was run: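 TIMP-1 measured by ELISA 24 h after chemical dosing of primary human skin fibroblasts, with gain or loss fitted relative to DMSO. Parallel SRB staining (560 nm) monitored overt cytotoxicity.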

[11] = read-out: Monokine induced gamma interferon (MIG), CXCL9 (gene 4283); test: BSK_hDFCGF_MIG: BioMAP Diversity Plus: hDFCGF Assay for Monokine induced gamma interferon (MIG) Biomarker Activity (AID 2283063); details: primary human foreskin fibroblasts; actives raise or lower the signal
How it was run: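 Human primary foreskin fibroblasts in the hDFCGF system, exposed to test chemical for 24 h; MIG measured by ELISA. Bidirectional curve fitting against DMSO negative control as activity baseline.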

[12] = read-out: Matrix Metallopeptidase 1 (MMP1), MMP1 (gene 4312); test: BSK_hDFCGF_MMP1: BioMAP Diversity Plus: hDFCGF Assay for Matrix Metallopeptidase 1 (MMP1) Biomarker Activity (AID 2283064); details: primary human foreskin fibroblasts; actives raise or lower the signal
How it was run: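 Primary human foreskin fibroblasts exposed to chemicals for 24 h; MMP1 measured by ELISA. Cytotoxicity tracked by SRB staining in parallel cultures; bidirectional fit relative to DMSO.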

[13] = read-out: Vascular cell adhesion molecule 1 (VCAM1), VCAM1 (gene 7412); test: BSK_hDFCGF_VCAM1: BioMAP Diversity Plus: hDFCGF Assay for Vascular cell adhesion molecule 1 (VCAM1) Biomarker Activity (AID 2283065); details: primary human foreskin fibroblasts; actives raise or lower the signal;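 for AC50: VCAM-1 protein level quantified by ELISA after 24 h chemical exposure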
How it was run: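 ELISA readout of VCAM-1 on human dermal fibroblast primary cultures, 24 h after chemical exposure. Gain or loss of signal fitted in both directions against DMSO baseline.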

[14] = read-out: Plasminogen activator inhibitor-1 (PAI1), SERPINE1 (gene 5054); test: BSK_hDFCGF_PAI1: BioMAP Diversity Plus: hDFCGF Assay for Plasminogen activator inhibitor-1 (PAI1) Biomarker Activity (AID 2283066); details: primary human foreskin fibroblasts; actives raise or lower the signal
How it was run: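 PAI-1 levels, determined by ELISA, served as the endpoint in human foreskin fibroblast cultures exposed to compound for 24 h, with DMSO as baseline.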

[15] = read-out: Intercellular Adhesion Molecule 1 (ICAM1), ICAM1 (gene 3383); test: BSK_KF3CT_ICAM1: BioMAP Diversity Plus: KF3CT Assay for Intercellular Adhesion Molecule 1 (ICAM1) Biomarker Activity (AID 2283067); details: primary human keratinocytes with fibroblasts; actives raise or lower the signal
How it was run: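 Cell-surface ICAM-1 was measured by ELISA 24 h after dosing primary human skin keratinocytes co-cultured with fibroblasts. Parallel SRB staining tracked overt cytotoxicity. Gain or loss of signal was fitted relative to DMSO.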

[16] = read-out: Interferon-gamma inducible Protein 10 (IP10), CXCL10 (gene 3627); test: BSK_KF3CT_IP10: BioMAP Diversity Plus: KF3CT Assay for Interferon-gamma inducible Protein 10 (IP10) Biomarker Activity (AID 2283068); details: primary human keratinocytes with fibroblasts; actives raise or lower the signal
How it was run: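 Signal is secreted/surface IP-10 by ELISA in a human primary skin co-culture of keratinocytes and foreskin fibroblasts, taken 24 h post-dosing; DMSO served as negative control.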

[17] = BSK_KF3CT_SRB: Viability Assessment in the BioMAP Diversity Plus: KF3CT Assay (AID 2283069); details: primary human keratinocytes with fibroblasts;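 note: total protein by sulforhodamine B staining as a cytotoxicity measure; read 24 h after compound addition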
How it was run: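 Human keratinocyte and foreskin fibroblast co-culture exposed to chemical for 24 h. Total protein measured in parallel cultures by 0.1% sulforhodamine B staining after 10% TCA fixation, read at 560 nm; bidirectional fit relative to DMSO.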

[18] = read-out: TIMP metallopeptidase inhibitor 2 (TIMP2), TIMP2 (gene 7077); test: BSK_KF3CT_TIMP2: BioMAP Diversity Plus: KF3CT Assay for TIMP metallopeptidase inhibitor 2 (TIMP2) Biomarker Activity (AID 2283071); details: primary human keratinocytes with fibroblasts; actives raise or lower the signal
How it was run: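 Keratinocyte–fibroblast co-culture, 24 h exposure; TIMP-2 ELISA, DMSO-normalised bidirectional fit. Parallel SRB (0.1%, TCA-fixed, 560 nm) total-protein staining gauges cytotoxicity.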

[19] = read-out: Transforming growth factor beta 1 (TGFb1), TGFB1 (gene 7040); test: BSK_KF3CT_TGFb1: BioMAP Diversity Plus: KF3CT Assay for Transforming growth factor beta 1 (TGFb1) Biomarker Activity (AID 2283072); details: primary human keratinocytes with fibroblasts; actives raise or lower the signal
How it was run: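 Signal changes in either direction, relative to DMSO, define activity here. TGF-b1 is read by ELISA from a human keratinocyte-fibroblast co-culture 24 h post-dose.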

[20] = read-out: Interleukin-1 alpha (IL1a), IL1A (gene 3552); test: BSK_KF3CT_IL1a: BioMAP Diversity Plus: KF3CT Assay for Interleukin-1 alpha (IL1a) Biomarker Activity (AID 2283070); details: primary human keratinocytes with fibroblasts; actives raise or lower the signal
How it was run: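 Primary human keratinocyte plus foreskin fibroblast co-culture, dosed and measured at 24 h in 96-well plates. IL-1a level quantified by ELISA; bidirectional fit relative to DMSO.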

Measured: AC50

O=C(O)c1[nH]n(-c2ccc(S(=O)(=O)O)cc2)c(=O)c1N=Nc1ccc(S(=O)(=O)O)cc1
not listed: [20]
inactive: all other assays above

CCc1nc(N)nc(N)c1-c1ccc(Cl)cc1
not listed: [8]
inactive: all other assays above

CC(=O)OC1CC(C)OC(C)O1 (stereo not given)
active: [14] 0.523 µM
not listed: [10] | [12] | [20]
inactive: all other assays above

Nc1nc(Cl)nc2c1ncn2[C@H]1C[C@H](O)[C@@H](CO)O1
active: [7] 0.147 µM
not listed: [8] | [10] | [14]
inactive: all other assays above

Cc1cc(Cc2ccc(N)c(C)c2)ccc1N
active: [7] 3.12 µM
not listed: [8] | [10] | [14] | [20]
inactive: all other assays above

CSc1ccc(Oc2ccc(S(N)(=O)=O)cc2CN(C)C)cc1C
not listed: [7] | [20]
inactive: all other assays above

NC=O
not listed: [7] | [12]
inactive: all other assays above

Oc1ccccc1O
inactive: [2] | [5] | [6] | [9] | [16] | [17] | [18]
active: [1] 14.1 µM | [3] 5.64 µM | [4] 10.2 µM | [7] 12 µM | [11] 11.2 µM | [13] 2.5 µM | [15] 4.58 µM | [20] 4.75 µM | [19] 10.4 µM

CCCCCCC(C=O)=Cc1ccccc1
active: [1] 32.6 µM | [4] 30.1 µM | [7] 28.9 µM | [9] 31.5 µM | [13] 32 µM | [16] 30.5 µM
not listed: [8] | [10] | [12]
inactive: all other assays above

CCCC(=O)O
not listed: [7] | [12]
inactive: all other assays above

CN(C)CCCN(C)CCCN(C)C
not listed: [7] | [14] | [20]
inactive: all other assays above

NC1CCCCC1
not listed: [8] | [10] | [20]
inactive: all other assays above

CCCCC(CC)CO (stereo not given)
not listed: [7]
inactive: all other assays above

O=C1O[C@H]([C@H](O)CO)C(O)=C1O
not listed: [8] | [10] | [12] | [14] | [20]
inactive: all other assays above

CCCC[C@H]1CN(CC2CCOCC2)C(=O)OC12CCN(C1(C)CCN(C(=O)c3c(C)ncnc3C)CC1)CC2
not listed: [8] | [10] | [20]
inactive: all other assays above
